# Measurements taken from PubChem BioAssay (NCI).
# Compounds without any hit were thinned out: in the full panel of roughly 79,000, 15% have a hit. Unmarked numbers belong to inactive results. Active and inactive are the calls of the source. Cut-off read from the data, not from the text of the source: active = growth inhibition above about 70%; inactive = the rest.
# Assays:
# [1] = NCI Yeast Anticancer Drug Screen. Data for the mec2-1 strain (AID 157); settings: S. cerevisiae mec2-1 strain, stronger effect = higher value
# Procedure, shortened: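 Test agents were screened against the mec2-1 yeast strain, with defined DNA repair or cell cycle alteration. Growth was scored as inhibition against vehicle-only controls.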
# [2] = NCI Yeast Anticancer Drug Screen. Data for the rad14 strain (AID 159);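 note: 0% = growth of vehicle-treated control cultures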; settings: S. cerevisiae rad14 strain growth inhibition, stronger effect = higher value
# Procedure, shortened: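 Yeast cells carrying a defined DNA-repair defect were exposed to compounds, and growth inhibition was calculated relative to vehicle-treated control cultures.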
# [3] = NCI Yeast Anticancer Drug Screen. Data for the CLN2oe strain (AID 163);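 note: 0% = growth of vehicle-only control cultures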; settings: S. cerevisiae CLN2oe strain, stronger effect = higher value
# Procedure, shortened: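 Here, growth inhibition in a cell-cycle-altered yeast strain after compound exposure was quantified against vehicle control growth.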
# [4] = NCI Yeast Anticancer Drug Screen. Data for the cln2 rad14 strain (AID 165);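 note: 0% = growth equal to vehicle treated cultures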; settings: S. cerevisiae cln2 rad14 strain, stronger effect = higher value
# Procedure, shortened: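 Growth of compound-exposed yeast (cln2 rad14 genotype) measured and expressed as inhibition relative to vehicle.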
# [5] = NCI Yeast Anticancer Drug Screen. Data for the bub3 strain (AID 167); settings: S. cerevisiae bub3 mutant strain, stronger effect = higher value
# Procedure, shortened: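 Compounds were applied to a genetically altered yeast strain carrying a cell-cycle control defect. Growth inhibition was scored against vehicle-treated controls.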
# [6] = NCI Yeast Anticancer Drug Screen. Data for the wt2 strain (AID 169);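 note: 0% = growth of vehicle-treated yeast cultures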; settings: S. cerevisiae wt2 strain growth inhibition, stronger effect = higher value
# Procedure, shortened: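 Genetically defined yeast strains from a DNA-repair/cell-cycle panel were used. Compound-exposed yeast growth was measured, and the inhibition was calculated relative to vehicle treatment.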
# [7] = NCI Yeast Anticancer Drug Screen. Data for the mlh1 strain (AID 171);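 note: 0% = growth of vehicle-treated control cultures of the same strain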; settings: S. cerevisiae mlh1 strain growth inhibition, stronger effect = higher value
# Procedure, shortened: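 Here the genetically defined yeast mutant is grown with each compound, and the extent to which its growth falls below that of vehicle-exposed cells is reported.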
# [8] = NCI Yeast Anticancer Drug Screen. Data for the sgs1 strain (AID 173);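 note: 0% = growth of vehicle-only control cultures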; settings: S. cerevisiae sgs1 mutant, stronger effect = higher value
# Procedure, shortened: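 Relative growth inhibition, referenced to vehicle, was determined in a yeast strain with a defined alteration affecting DNA damage repair or cell cycle control after compound exposure.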
# [9] = NCI Yeast Anticancer Drug Screen. Data for the rad18 strain (AID 177); settings: S. cerevisiae rad18 mutant growth inhibition, stronger effect = higher value
# Procedure, shortened: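 Screen uses a yeast strain with a defined lesion in DNA damage repair; compound effect is read as loss of growth compared to untreated vehicle cultures.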
# [10] = NCI Yeast Anticancer Drug Screen. Data for the rad52 strain (AID 147);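 note: 0% = growth of vehicle-treated control cultures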; settings: S. cerevisiae rad52 mutant growth inhibition, stronger effect = higher value
# Procedure, shortened: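 Measured: yeast growth inhibition. System: strain with a defined DNA damage repair alteration. Reference: vehicle-treated control cultures.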
# [11] = NCI Yeast Anticancer Drug Screen. Data for the rad50EPP+ strain (AID 151);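 note: 0% = growth of vehicle-treated control cultures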; settings: S. cerevisiae rad50 mutant strain, stronger effect = higher value
# Procedure, shortened: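 One strain with a rad50 alteration (rad50EPP+) was compound-treated, its growth then compared to that of vehicle controls.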
# [12] = NCI Yeast Anticancer Drug Screen. Data for the mgt1 strain (AID 153); settings: S. cerevisiae mgt1 mutant growth inhibition, stronger effect = higher value
# Procedure, shortened: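 After exposure of the mgt1 yeast mutant to compound, growth was measured and reported as inhibition compared with vehicle controls.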
# [13] = NCI Yeast Anticancer Drug Screen. Data for the rad50 strain (AID 155);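 note: 0% = growth of vehicle-only cultures of the same strain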; settings: S. cerevisiae rad50 strain growth inhibition, stronger effect = higher value
# Procedure, shortened: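 Yeast carrying a defined DNA repair defect were exposed to test compounds, and growth was compared with vehicle-treated controls to give percent inhibition.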
# [14] = NCI Yeast Anticancer Drug Screen. Data for the sgs1 mgt1 strain (AID 161);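 note: 0% = growth of cultures given vehicle only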; settings: S. cerevisiae sgs1 mgt1 strain, stronger effect = higher value
# Procedure, shortened: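 Inhibition of yeast growth, normalised to vehicle-treated controls, is reported for a strain bearing genetic alterations in DNA damage repair.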
# [15] = NCI Yeast Anticancer Drug Screen. Data for the mlh1 rad18 strain (AID 175); settings: S. cerevisiae mlh1 rad18 strain growth inhibition, stronger effect = higher value
# Procedure, shortened: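 In this whole-cell yeast screen, a strain with altered DNA damage repair is challenged with compound, and its growth is measured against matched vehicle-treated controls.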
# [16] = at 5.0 µM (retest, dose inferred, filed as 0.5)
# [17] = at 50.0 µM (retest, dose inferred, filed as 5.0)
smiles,measurement,setting,value
O=[N+]([O-])c1cc[n+]([O-])c(Cl)c1,growth inhibition,[1]; at 100.0 µM,99% (active)
same,growth inhibition,[2]; at 1.2 µM,1%
same,growth inhibition,[2]; at 3.7 µM,5%
same,growth inhibition,[2]; at 11.0 µM,19%
same,growth inhibition,[2]; at 33.0 µM,97% (active)
same,growth inhibition,[2]; at 100.0 µM,100% (active)
same,growth inhibition,[3]; at 1.2 µM,-6%
same,growth inhibition,[3]; at 3.7 µM,-4%
same,growth inhibition,[3]; at 11.0 µM,12%
same,growth inhibition,[3]; at 33.0 µM,79% (active)
same,growth inhibition,[3]; at 100.0 µM,99% (active)
same,growth inhibition,[4]; [16],10%
same,growth inhibition,[4]; [17],98% (active)
same,growth inhibition,[4]; at 50.0 µM,99% (active)
same,growth inhibition,[5]; at 1.2 µM,-16%
same,growth inhibition,[5]; at 3.7 µM,-16%
same,growth inhibition,[5]; [16],5%
same,growth inhibition,[5]; at 11.0 µM,-8%
same,growth inhibition,[5]; at 33.0 µM,98% (active)
same,growth inhibition,[5]; [17],99% (active)
same,growth inhibition,[5]; at 50.0 µM,99.5% (active)
same,growth inhibition,[5]; at 100.0 µM,99% (active)
same,growth inhibition,[6]; at 1.2 µM,-55%
same,growth inhibition,[6]; at 3.7 µM,-50%
same,growth inhibition,[6]; at 11.0 µM,-42%
same,growth inhibition,[6]; at 33.0 µM,99% (active)
same,growth inhibition,[6]; at 100.0 µM,99% (active)
same,growth inhibition,[7]; at 1.2 µM,-11%
same,growth inhibition,[7]; at 3.7 µM,16%
same,growth inhibition,[7]; at 11.0 µM,30%
same,growth inhibition,[7]; at 33.0 µM,98% (active)
same,growth inhibition,[7]; at 100.0 µM,99% (active)
same,growth inhibition,[8]; at 1.2 µM,8%
same,growth inhibition,[8]; at 3.7 µM,10%
same,growth inhibition,[8]; at 11.0 µM,34%
same,growth inhibition,[8]; at 33.0 µM,100% (active)
same,growth inhibition,[8]; at 100.0 µM,100% (active)
same,growth inhibition,[9]; at 1.2 µM,-25%
same,growth inhibition,[9]; at 3.7 µM,-21%
same,growth inhibition,[9]; at 11.0 µM,-5%
same,growth inhibition,[9]; at 33.0 µM,98% (active)
same,growth inhibition,[9]; at 100.0 µM,99% (active)
CC(C)(CN1CCCCC1)C(=O)CC(SCCS(=O)(=O)O)c1ccccc1 (stereo not given),growth inhibition,[10]; at 1.2 µM,6%
same,growth inhibition,[10]; at 3.7 µM,4%
same,growth inhibition,[10]; at 11.0 µM,25%
same,growth inhibition,[10]; at 33.0 µM,34%
same,growth inhibition,[10]; at 100.0 µM,18%
same,growth inhibition,[11]; at 1.2 µM,1%
same,growth inhibition,[11]; at 3.7 µM,0%
same,growth inhibition,[11]; at 11.0 µM,-1%
same,growth inhibition,[11]; at 33.0 µM,-1%
same,growth inhibition,[11]; at 100.0 µM,-5%
same,growth inhibition,[12]; at 1.2 µM,1%
same,growth inhibition,[12]; at 3.7 µM,5%
same,growth inhibition,[12]; at 11.0 µM,6%
same,growth inhibition,[12]; at 33.0 µM,8%
same,growth inhibition,[12]; at 100.0 µM,12%
same,growth inhibition,[13]; at 1.2 µM,1%
same,growth inhibition,[13]; at 3.7 µM,4%
same,growth inhibition,[13]; [16],10%
same,growth inhibition,[13]; at 11.0 µM,8%
same,growth inhibition,[13]; at 33.0 µM,14%
same,growth inhibition,[13]; [17],7%
same,growth inhibition,[13]; at 50.0 µM,9.6%
same,growth inhibition,[13]; at 100.0 µM,11%
same,growth inhibition,[1]; at 1.2 µM,-1%
same,growth inhibition,[1]; at 3.7 µM,-4%
same,growth inhibition,[1]; [16],11%
same,growth inhibition,[1]; at 11.0 µM,0%
same,growth inhibition,[1]; at 33.0 µM,9%
same,growth inhibition,[1]; [17],-3%
same,growth inhibition,[1]; at 50.0 µM,-12.1%
same,growth inhibition,[1]; at 100.0 µM,8%
same,growth inhibition,[2]; at 1.2 µM,3%
same,growth inhibition,[2]; at 3.7 µM,9%
same,growth inhibition,[2]; at 11.0 µM,17%
same,growth inhibition,[2]; at 33.0 µM,31%
same,growth inhibition,[2]; at 100.0 µM,39%
same,growth inhibition,[14]; [16],17%
same,growth inhibition,[14]; [17],1%
same,growth inhibition,[14]; at 50.0 µM,-2%
same,growth inhibition,[3]; at 1.2 µM,-6%
same,growth inhibition,[3]; at 3.7 µM,0%
same,growth inhibition,[3]; at 11.0 µM,8%
same,growth inhibition,[3]; at 33.0 µM,15%
same,growth inhibition,[3]; at 100.0 µM,31%
same,growth inhibition,[4]; [16],72% (active)
same,growth inhibition,[4]; [17],69%
same,growth inhibition,[4]; at 50.0 µM,46.3%
same,growth inhibition,[5]; at 1.2 µM,-1%
same,growth inhibition,[5]; at 3.7 µM,-6%
same,growth inhibition,[5]; [16],19%
same,growth inhibition,[5]; at 11.0 µM,-1%
same,growth inhibition,[5]; at 33.0 µM,5%
same,growth inhibition,[5]; [17],32%
same,growth inhibition,[5]; at 50.0 µM,12.1%
same,growth inhibition,[5]; at 100.0 µM,13%
same,growth inhibition,[6]; at 1.2 µM,0%
same,growth inhibition,[6]; at 3.7 µM,2%
same,growth inhibition,[6]; at 11.0 µM,5%
same,growth inhibition,[6]; at 33.0 µM,11%
same,growth inhibition,[6]; at 100.0 µM,15%
same,growth inhibition,[8]; at 1.2 µM,3%
same,growth inhibition,[8]; at 3.7 µM,6%
same,growth inhibition,[8]; at 11.0 µM,7%
same,growth inhibition,[8]; at 33.0 µM,19%
same,growth inhibition,[8]; at 100.0 µM,22%
same,growth inhibition,[15]; [16],17%
same,growth inhibition,[15]; [17],-1%
same,growth inhibition,[15]; at 50.0 µM,5.05%
same,growth inhibition,[9]; at 1.2 µM,10%
same,growth inhibition,[9]; at 3.7 µM,11%
same,growth inhibition,[9]; at 11.0 µM,16%
same,growth inhibition,[9]; at 33.0 µM,26%
same,growth inhibition,[9]; at 100.0 µM,37%
